# NadD inh = inhibitors of S. aureus NadD, primary screen, biochemical, colorimetric, uHTS | purified NadD enzyme, colorimetric absorbance read-out | inhibition, % at 20 µM | hit rate 0.78% among 360,000 | AID 602399, 2012; in the data active = inhibition above about 26%
# MsrA act = bovine MsrA enzyme activators, primary screen, biochemical, absorbance, HTS; purified bovine MsrA, absorbance read-out; activation, % at 10.6 µM; hit rate 0.3% among 360,000; in the data active = activation above about 7.5%;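 note: 0% = vehicle and 100% = reference activator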
# MsrA inh = bovine MsrA enzyme inhibitors, primary screen, biochemical, absorbance, HTS | purified bovine MsrA, absorbance read-out | AID 651718, 2012 | inhibition, % at 15.5 µM | Methionine sulfoxide reductase A (Bos taurus) | hit rate 0.75% among 360,000; in the data active = inhibition above about 4.5%;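 note: 0% = vehicle wells with enzyme and 100% = reference inhibitor wells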
# rCAG RNA binder = binders of r(CAG) RNA repeats, primary screen, biochemical, fluorescence; hit rate 1.3% among 370,000; r(CAG) RNA repeat, TO-PRO-1 dye displacement fluorescence; AID 651821, 2012; inhibition, % at 3 µM;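 active = inhibition above the plate cutoff, the mean of all test compounds on that plate plus 3 SD, cut at about 35% in these data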;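 note: 0% = DMSO alone and 100% = 100 µM mitoxantrone as full dye displacement; higher means more dye released from RNA so lower well fluorescence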
# * hit, by the source's call; . = no result given. An excerpt weighted towards active compounds, which were near 2.7% of everything screened.
SMILES,NadD inh,MsrA act,MsrA inh,rCAG RNA binder
CCOC(=O)/C(C#N)=C1/SC(CC)C(=O)N1c1ccc(C)cc1 (centres undefined),5,-3,1,3
CCn1c(=S)sc2c(=O)[nH]c(SCC(=O)Nc3cc(OC)ccc3OC)nc21,11,-4,2,76*
COc1ccc(-c2oc3ccc(-c4ccc(OC)nc4)cc3c2C#CC2(O)CCCCC2)cc1,8,0,2,7
CN(C)C1=C(Cl)C(=O)N(c2ccc(Cl)c(Cl)c2)C1=O,3,-2,0,3
Cc1cc(C(=O)COC(=O)c2cc(O)c3ccccc3c2O)c(C)n1CC1CCCO1 (centres undefined),36*,-7,.,.
CC1CCCCN1S(=O)(=O)c1ccc(C(=O)Nc2nnc(-c3ccncc3)o2)cc1 (centres undefined),12,-8,2,14
Oc1ccc(N=Nc2ccccc2-c2nn[nH]n2)c(O)c1,-2,-4,0,79*
Cc1ccc(-c2nc3c(Cl)cc(C(F)(F)F)cn3c2Cc2ccccc2C(F)(F)F)cc1,10,-2,-1,35*
O=C(CCS(=O)(=O)c1ccc(Br)cc1)Nc1ccc2c(c1)OCO2,-9,-10,-1,7
CCCN1C(=O)/C(=C/c2ccc(OCc3ccc(C(=O)O)cc3)c(OC)c2)NC1=S,4,0,0,5
O=C(OCCOc1cccc(Cl)c1)C1CCN(S(=O)(=O)c2ccccc2)CC1,-8,-1,1,1
O=C(O)COc1ccc(/C=C2\SC(=Nc3ccccc3)N(c3ccccc3)C2=O)cc1,2,-3,2,14
C[C@H](CO)N1C[C@H](C)[C@H](CN(C)S(=O)(=O)c2ccc(-n3cccn3)cc2)OCc2cnnn2CCCC1=O,10,0,0,1
N=C1/C(=C/c2ccc(OCc3ccccc3F)cc2)C(=O)N=C2SC(CC(=O)N3CCOCC3)=NN12,33*,-5,1,23
COc1cc(OC)c2c(O)c3c(c(-c4c5c(c(O)c6c(OC)cc(OC)cc46)CO[C@@H](C)[C@H]5O)c2c1)[C@H](O)[C@H](C)OC3,50*,1,.,.
Cn1cc(/C=C2\SC(=S)N(NC(=O)c3ccccc3Cl)C2=O)c2ccccc21,40*,-5,2,16
Cc1cc(N=Nc2ccccc2C(=O)O)c(C)c(C)c1O,1,-8,1,50*
N#Cc1cc(N2CCCCC2)c([N+](=O)[O-])cc1C#N,3,-10,0,-2
COc1ccc(-c2cccc(NS(=O)(=O)c3ccccc3[N+](=O)[O-])c2)nn1,8,-3,0,18
COc1cccc(/C=N/Nc2nc(Nc3ccc([N+](=O)[O-])cc3)nc(N3CCCC3)n2)c1O,35*,-15,4,10
Cn1c(=O)c2c(ncn2CC(=O)N/N=C/c2ccco2)n(C)c1=O,-2,-7,1,-2
O=C1CC(=O)N(Cc2ccco2)C(=S)N1,16,-7,.,.
CC(C)CS(=O)(=O)C1=NSC2=NC(=O)/C(=C\c3ccc(OC(=O)c4ccco4)cc3)C(=N)N21,25,-7,1,24
O=C(CSCc1ccccc1)N=Nc1c(O)[nH]c2ccccc12,3,-8,1,5
COc1cccc(/C(O)=C2/C(=O)C(=O)N(c3cc(C)on3)C2c2cccs2)c1 (centres undefined),5,-3,5.0*,9
SMILES,NadD inh,MsrA act,MsrA inh,rCAG RNA binder
CC1(C(=O)NCCc2c[nH]c3ccccc23)CCN1Cc1ccccc1OC(F)F (centres undefined),-1,0,0,1
NC(=S)n1[nH]c(-c2ccc([N+](=O)[O-])cc2)c(N=Nc2ccccc2[N+](=O)[O-])c1=O,64*,-2,-1,4
Cc1ccc(-c2csc(/C(C#N)=C(\O)CN3CCN(C(=O)c4ccco4)CC3)n2)cc1,15,-5,2,62*
CS(=O)(=O)c1ccc2nc(NC(=O)c3cccs3)sc2c1,3,-6,6.8*,1
O=C(N/C(=C\c1ccc([N+](=O)[O-])cc1)C(=O)N1CCOCC1)c1ccccc1,-4,-7,4.6*,-6
CC(=O)[C@@]1(O)Cc2c(O)c3c(c(O)c2[C@H](O[C@H]2C[C@H](N)[C@H](O)[C@H](C)O2)C1)C(=O)c1ccccc1C3=O,-6,1,4.6*,-17
C[C@@H]1[C@@H](O)C[C@@]2(C[C@H](O)c3cc(Cl)ccc3O2)O[C@H]1c1ccccc1Cl,.,.,.,2
O=C(NCc1ccccc1)C(c1cccc2ccccc12)n1c(=O)c(-c2ccco2)nc2ccccc21 (centres undefined),.,.,0,38*
Cc1cc(=O)oc2c3c(ccc12)OC/C3=N/N,24,-5,3,41*
COc1ccc(CCn2c(=N)c(S(=O)(=O)c3ccccc3)cc3c(=O)n4ccccc4nc32)cc1,21,-3,0,0
O=C(N/N=C/c1cc([N+](=O)[O-])ccc1O)c1ccc(COc2ccc3c(c2)CCC3)o1,52*,-5,0,14
Cc1cc(-c2csc(NCc3ccccc3)n2)c(C)n1C,42*,-3,.,.
c1ccc(-c2nc(-c3cccs3)[nH]c2-c2ccccc2)cc1,3,-1,2,0
Cc1c(Cl)cccc1NS(=O)(=O)c1ccc2c(c1)C1C=CCC1C(c1ccc(C(=O)O)cc1)N2 (centres undefined),34*,-6,.,.
CC(=O)c1ccc(N2CCN(C(=O)c3ccc4c(=O)n(-c5ccccc5)c(=O)[nH]c4c3)CC2)cc1,11,-9,4.6*,7
Cc1cc(-c2csc(NC(=O)c3ccc(S(=O)(=O)N(C)C)cc3)n2)c(C)n1-c1ccccc1,40*,0,2,24
Nc1ccc(S(=O)(=O)c2cc(O)c3ccccc3c2O)cc1,21,-2,0,57*
Cc1ccc2nc(NC(=O)c3cccs3)sc2c1,-8,-4,1,11
COc1c2ccc(OCC/C(C)=C/C(=O)C=C(C)C)cc2nc2occc12,12,0,1,18
CCOC(=O)C1=C(C)N=c2s/c(=C\c3cc(OC)c(OC)c(OC)c3)c(=O)n2C1/C=C/c1ccccc1 (centres undefined),17,-2,1,6
CCOC(=O)c1nn(-c2ccc3c(c2)OCO3)cc1O,-2,3,5.9*,7
O=C(O)c1cccc(S(=O)(=O)Nc2ccc3[nH]c(=O)[nH]c3c2)c1,1,-1,0,0
COc1ccc2c(c1)C1C=CCC1C(c1cc3c(cc1Br)OCO3)N2 (centres undefined),44*,-2,2,12

# Screening results: PubChem, several laboratories
